Reference: PubChem BioAssay AID1159580 (chemical genetic matrix, 2015)
The whole screen tested about 5,500 compounds, of which about 2,000 (36%) were called active. Not shown: some 18% with an inconclusive outcome. Some of the results follow. A number with no mark means an inactive call. Rule as the data show it: active = normalized growth mostly below about 0.91 (no sharp cut-off); inconclusive = no clear call, values can overlap the other calls; inactive = mostly above about 0.92.

Test: chemical genetic growth profiling, strain panel (AID 1159580);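 also: tested at 20 µM; growth read once vehicle control cultures reached saturation at 30 °C; 1 = growth at the plate median or of vehicle wells; lower values mean less growth of the strain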
Conditions: growth OD
[1] = S. cerevisiae deletion strains, locus YDL101C, strain DUN1, hits give low values
[2] = S. cerevisiae deletion strains, locus YHR030C, strain SLT2, hits give low values
[3] = S. cerevisiae deletion strains, locus YAL013W, strain DEP1, hits give low values
[4] = S. cerevisiae deletion strains, locus YBR229C, strain ROT2, hits give low values
[5] = S. cerevisiae deletion strains, locus YDR150W, strain NUM1, hits give low values
[6] = S. cerevisiae deletion strains, locus YEL061C, strain CIN8, hits give low values
[7] = S. cerevisiae deletion strains, locus YGR078C, strain PAC10, hits give low values
[8] = S. cerevisiae deletion strains, locus YHR087W, strain rtc3, hits give low values
[9] = S. cerevisiae deletion strains, locus YJR043C, strain POL32, hits give low values
[10] = S. cerevisiae deletion strains, locus YJR075W, strain HOC1, hits give low values
[11] = S. cerevisiae deletion strains, locus YLR039C, strain RIC1, hits give low values
[12] = S. cerevisiae deletion strains, locus YLR058C, strain SHM2 (second series), hits give low values
[13] = S. cerevisiae deletion strains, locus YLR085C, strain ARP6, hits give low values
[14] = S. cerevisiae deletion strains, locus YLR262C, strain YPT6, hits give low values
[15] = S. cerevisiae deletion strains, locus YML094W, strain GIM5, hits give low values
[16] = S. cerevisiae deletion strains, locus YMR219W, strain ESC1, hits give low values
[17] = S. cerevisiae deletion strains, locus YMR263W, strain SAP30, hits give low values
[18] = S. cerevisiae deletion strains, locus YNL153C, strain GIM3, hits give low values
[19] = S. cerevisiae deletion strains, locus YNL298W, strain CLA4 (second series), hits give low values
[20] = S. cerevisiae deletion strains, locus YNL322C, strain KRE1, hits give low values
[21] = S. cerevisiae deletion strains, locus YNR030W, strain Alg12, hits give low values
[22] = S. cerevisiae deletion strains, locus YOL006C, strain TOP1, hits give low values
[23] = S. cerevisiae deletion strains, locus YPL055C, strain LGE1, hits give low values
[24] = S. cerevisiae deletion strains, locus YPL241C, strain CIN2, hits give low values
[25] = S. cerevisiae deletion strains, locus YPR135W, strain CTF4, hits give low values

O=C(NNc1ccc(I)cc1)c1cc(Cl)cc(Cl)c1
normalized growth (S. cerevisiae deletion strains, locus YAR019C, strain CDC15, hits give low values): 0.949 | normalized growth (S. cerevisiae deletion strains, locus YBL105C, strain PKC1, hits give low values): 0.965 | normalized growth (S. cerevisiae deletion strains, locus YBR135W, strain CKS1, hits give low values): 0.953 | normalized growth (S. cerevisiae deletion strains, locus YBR136W, strain MEC1, hits give low values): 0.953 | normalized growth (S. cerevisiae deletion strains, locus YBR160W, strain CDC28, hits give low values): 0.948 | normalized growth (S. cerevisiae deletion strains, locus YDL017W, strain CDC7, hits give low values): 0.961 | normalized growth (S. cerevisiae deletion strains, locus YDL028C, strain MPS1, hits give low values): 0.94 | normalized growth [1]: 0.987 | normalized growth (S. cerevisiae deletion strains, locus YDL108W, strain KIN28, hits give low values): 0.943 | normalized growth (S. cerevisiae deletion strains, locus YDL132W, strain cdc53, hits give low values): 0.95 | normalized growth (S. cerevisiae deletion strains, locus YDL214C, strain PRR2, hits give low values): 0.88 | normalized growth (S. cerevisiae deletion strains, locus YDR052C, strain DBF4, hits give low values): 0.952 | normalized growth (S. cerevisiae deletion strains, locus YDR054C, strain cdc34, hits give low values): 0.955 | normalized growth (S. cerevisiae deletion strains, locus YDR226W, strain ADK1, hits give low values): 0.929 | normalized growth (S. cerevisiae deletion strains, locus YDR477W, strain SNF1, hits give low values): 0.731 | normalized growth (S. cerevisiae deletion strains, locus YER123W, strain YCK3, hits give low values): 0.651 | normalized growth (S. cerevisiae deletion strains, locus YER133W, strain GLC7, hits give low values): 0.909 | normalized growth (S. cerevisiae deletion strains, locus YFL009W, strain cdc4, hits give low values): 0.938 | normalized growth (S. cerevisiae deletion strains, locus YFL029C, strain CAK1, hits give low values): 0.956 | normalized growth (S. cerevisiae deletion strains, locus YFR003C, strain YPI1, hits give low values): 0.967 | normalized growth (S. cerevisiae deletion strains, locus YFR019W, strain FAB1, hits give low values): 0.767 (active) | normalized growth (S. cerevisiae deletion strains, locus YFR028C, strain CDC14, hits give low values): 0.931 | normalized growth (S. cerevisiae deletion strains, locus YGR040W, strain KSS1, hits give low values): 0.809 | normalized growth (S. cerevisiae deletion strains, locus YGR052W, strain FMP48, hits give low values): 0.832 | normalized growth (S. cerevisiae deletion strains, locus YGR092W, strain DBF2, hits give low values): 0.78 | normalized growth [2]: 0.536 (active) | normalized growth (S. cerevisiae deletion strains, locus YHR079C, strain IRE1, hits give low values): 0.918 | normalized growth (S. cerevisiae deletion strains, locus YHR082C, strain KSP1, hits give low values): 0.848 | normalized growth (S. cerevisiae deletion strains, locus YHR205W, strain SCH9, hits give low values): 0.746 | normalized growth (S. cerevisiae deletion strains, locus YIL147C, strain SLN1, hits give low values): 0.955 | normalized growth (S. cerevisiae deletion strains, locus YJL095W, strain BCK1, hits give low values): 0.695 | normalized growth (S. cerevisiae deletion strains, locus YJL157C, strain FAR1, hits give low values): 0.94 | normalized growth (S. cerevisiae deletion strains, locus YJR016C, strain ILV3, hits give low values): 0.971 | normalized growth (S. cerevisiae deletion strains, locus YJR066W, strain TOR1 (second series), hits give low values): 0.865 | normalized growth (S. cerevisiae deletion strains, locus YJR066W, strain TOR1, hits give low values): 0.771 | normalized growth (S. cerevisiae deletion strains, locus YKL048C, strain ELM1, hits give low values): 0.889 | normalized growth (S. cerevisiae deletion strains, locus YKL067W, strain YNK1, hits give low values): 0.906 | normalized growth (S. cerevisiae deletion strains, locus YKL101W, strain HSL1, hits give low values): 0.842 | normalized growth (S. cerevisiae deletion strains, locus YKL193C, strain SDS22, hits give low values): 0.96 | normalized growth (S. cerevisiae deletion strains, locus YKL203C, strain TOR2, hits give low values): 0.926 | normalized growth (S. cerevisiae deletion strains, locus YLR113W, strain HOG1, hits give low values): 0.498 (active) | normalized growth (S. cerevisiae deletion strains, locus YLR403W, strain SFP1, hits give low values): 0.842 | normalized growth (S. cerevisiae deletion strains, locus YML070W, strain DAK1, hits give low values): 0.849 | normalized growth (S. cerevisiae deletion strains, locus YMR001C, strain CDC5, hits give low values): 0.953 | normalized growth (S. cerevisiae deletion strains, locus YMR205C, strain PFK2 (second series), hits give low values): 0.904 | normalized growth (S. cerevisiae deletion strains, locus YMR277W, strain FCP1, hits give low values): 0.931 | normalized growth (S. cerevisiae deletion strains, locus YNL006W, strain LST8, hits give low values): 0.972 | normalized growth (S. cerevisiae deletion strains, locus YNL020C, strain ARK1, hits give low values): 0.901 | normalized growth (S. cerevisiae deletion strains, locus YNL161W, strain CBK1, hits give low values): 0.97 | normalized growth (S. cerevisiae deletion strains, locus YNL183C, strain NPR1, hits give low values): 0.889 | normalized growth (S. cerevisiae deletion strains, locus YNL207W, strain RIO2, hits give low values): 0.963 | normalized growth (S. cerevisiae deletion strains, locus YNL222W, strain SSU72, hits give low values): 0.946 | normalized growth (S. cerevisiae deletion strains, locus YOL078W, strain AVO1, hits give low values): 0.955 | normalized growth (S. cerevisiae deletion strains, locus YOL136C, strain PFK27, hits give low values): 0.864 | normalized growth (S. cerevisiae deletion strains, locus YOR061W, strain CKA2, hits give low values): 0.715 | normalized growth (S. cerevisiae deletion strains, locus YOR119C, strain RIO1, hits give low values): 0.79 | normalized growth (S. cerevisiae deletion strains, locus YOR231W, strain MKK1, hits give low values): 0.884 | normalized growth (S. cerevisiae deletion strains, locus YOR329C, strain SCD5, hits give low values): 0.976 | normalized growth (S. cerevisiae deletion strains, locus YPL031C, strain PHO85, hits give low values): 0.81 | normalized growth (S. cerevisiae deletion strains, locus YPL153C, strain RAD53, hits give low values): 0.84 | normalized growth (S. cerevisiae deletion strains, locus YPL204W, strain HRR25, hits give low values): 0.832 | normalized growth (S. cerevisiae deletion strains, locus YPL209C, strain IPL1, hits give low values): 0.956 | normalized growth (S. cerevisiae deletion strains, locus YPL256C, strain CLN2, hits give low values): 0.749 (active) | normalized growth (S. cerevisiae deletion strains, locus YPR025C, strain CCL1, hits give low values): 0.959 | normalized growth (S. cerevisiae deletion strains, locus YPR106W, strain ISR1, hits give low values): 0.957 | normalized growth (S. cerevisiae deletion strains, locus YPR111W, strain DBF20, hits give low values): 0.929 | normalized growth (S. cerevisiae deletion strains, strain NNK1, hits give low values): 0.97 | normalized growth (S. cerevisiae deletion strains, strain TSCII, hits give low values): 0.946

COCCCNC(=S)Nc1ccc(C)cc1C
normalized growth [3]: 0.985 | normalized growth [4]: 0.974 | normalized growth [1]: 0.968 | normalized growth [5]: 0.966 | normalized growth [6]: 1.01 | normalized growth [7]: 0.98 | normalized growth (S. cerevisiae deletion strains, locus YGR229C, strain SMI1, hits give low values): 0.986 | normalized growth [2]: 0.974 | normalized growth [8]: 1.04 | normalized growth (S. cerevisiae deletion strains, locus YJL187C, strain SWE1, hits give low values): 0.993 | normalized growth [9]: 0.977 | normalized growth [10]: 1 | normalized growth [11]: 0.975 | normalized growth [12]: 0.982 | normalized growth [13]: 0.921 | normalized growth [14]: 0.961 | normalized growth [15]: 1 | normalized growth [16]: 0.99 | normalized growth [17]: 0.999 | normalized growth [18]: 0.986 | normalized growth [19]: 0.97 | normalized growth [20]: 0.981 | normalized growth [21]: 1 | normalized growth [22]: 0.923 | normalized growth [23]: 1.01 | normalized growth [24]: 0.973 | normalized growth [25]: 0.917 | normalized growth (S. cerevisiae strains, strain wild type, hits give low values): 0.987

Cc1ccc(NC(=S)NCCO)c(C)c1
normalized growth [3]: 1 | normalized growth [4]: 0.987 | normalized growth [1]: 1.01 | normalized growth [5]: 1 | normalized growth [6]: 0.99 | normalized growth [7]: 1.01 | normalized growth [2]: 1 | normalized growth [8]: 1.01 | normalized growth [9]: 0.997 | normalized growth [10]: 0.978 | normalized growth [11]: 1.01 | normalized growth [12]: 0.996 | normalized growth [13]: 1 | normalized growth [14]: 1 | normalized growth [15]: 1.01 | normalized growth [16]: 1 | normalized growth [17]: 1 | normalized growth (S. cerevisiae deletion strains, locus YNL128W, strain TEP1, hits give low values): 1 | normalized growth [18]: 1 | normalized growth [19]: 1.02 | normalized growth [20]: 0.98 | normalized growth [21]: 0.986 | normalized growth [22]: 1.03 | normalized growth [23]: 1.01 | normalized growth [24]: 0.945 | normalized growth [25]: 1.03
